# Experimental data from the OligoGym collection.
# Target: ECH1
# Assay: pooled miR-30 sensor sort-seq; sequence = guide strand
# Conditions: shRNA
# Note: reference of the scale not given here.
row,Sequence,sensor-assay potency score (higher = more potent)
1,TGTCCATCAGGTCAATACCTGC,-1.4
2,TTGTTCTCAGTCGTGGCCTGGA,-0.493
3,TTGTTCATGGCATTCCTCTTGT,0.382
4,TCGTCAGCCATCATCTTGCGGG,-0.729
5,TTCTGCGCAGACGTCACACGAA,-0.688
6,TACAGCAGGTTGACCTTGGTGC,0.173
7,TTGTGCAGAGGAGCCAGTGAGG,-1.37
8,TCTTGCTGGAAATCTCGGCCGC,-0.461
9,TTGGGCTGCAGGATGTCCGAAG,-0.857
10,TCAGCGTCTCTCGAAATCTTGT,-0.622
11,TTGGAGCCTGTCAGTCGCCGGG,-1.13
12,AAATCTTGTTGAAGCACTCTAC,0.264
13,TAAACTGGGAAACTGGGTCAGA,-0.506

# Target: EDDM3B
# Assay: as above
# Conditions: shRNA
row,Sequence,sensor-assay potency score (higher = more potent)
1,TTTCGGAAGCGATCCATCCAGT,-0.761
2,ATCTTTAGGTCTTCTATGCTAT,-0.978
3,TAGAAAGCACTGAATACTCTAC,-0.181
4,TTGCTCTGTACAAGCAGTGTGC,-0.53
5,ATATGCTCGATTTTGTACCATG,-1.24
6,TCAATGTAGTTGAAGCTCCTGC,0.357
7,TTTGAGAGGATTCTGGACCCAT,0.578
8,TTGGACTTAAGTAGTGCTGTTT,-0.357
9,TATGCTATCAACATACCCGTCC,0.462

# Target: EDF1
# Assay: as above
# Conditions: shRNA
row,Sequence,sensor-assay potency score (higher = more potent)
1,TCTTGGTAATAGAATGTTGTTT,-1.13
2,TTTGACAGCAGGAATGGGCTGG,0.46
3,TTTCGTGGCCAGGTCCTTCTGC,-0.179
4,AATAGAATGTTGTTTGTTCTGG,-0.0468
5,ATTTCTTGGAAGTCTCCACATC,-1.38
6,TCATAGTCCGCGATCACCTGTG,0.11
7,TTCTCATTGATTTTCGTGGCCA,-0.538
8,TGTTCTTGGTAATAGAATGTTG,-1.17
9,TTTCCAATGTCCTTTCCCCGGA,-0.772
10,TTGCTCTGCCGACCTTGCTGGA,-1.14
11,TGCAGCTCCTCTGTCTCCCGGT,-0.285
12,TTGCGCAGCACCGTCACCGTGT,-0.348

# Target: EFCAB6
# Assay: as above
# Conditions: shRNA
row,Sequence,sensor-assay potency score (higher = more potent)
1,TAGTTCTGAATCCGCAACCTTC,-0.922
2,TAAGAGAACATCCACATTCTTC,-0.398
3,TTCTTAGACAAGTCTGACCATC,-0.457
4,TATATCGAAATTCTTCTCTTGT,0.825
